Experimental data reported in the supplement of paper PMC8975748.
Counter-ions that a name gives are not always drawn. ± gives the standard deviation of the averaged measurements.

Columns and labels:
[1] = test system: Saccharomyces cerevisiae BY4741 SeMeCo community; test: mean cell size (pixel area) (pixels); higher = larger cells; settings: 10 µM; 24 h; SM minimal medium
Outline: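 A four-plasmid fluorescent Saccharomyces cerevisiae BY4741 community was tested; each plasmid complements one auxotrophy and carries a fluorescent marker. An overnight preculture at OD600 = 1.0 was diluted to OD600 = 0.3, and 70 µl was added to 384-well plates acoustically predosed with drug (final 10 µM) in SM medium for 24 h. Cells were fixed with paraformaldehyde and imaged by automated confocal microscopy, with analysis in Harmony. Mean cell pixel area per well is averaged over 3 replicates. Same SeMeCo high-content imaging drug screen: Selleck FDA-approved drugs at 10 µM, 24 h in SM medium, 384-well plates, 3 replicates.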

[2] = test system: Saccharomyces cerevisiae BY4741 SeMeCo community; test: z-score of prototroph abundance vs DMSO median; higher = larger share of this subpopulation than in DMSO controls; settings: 10 µM; 24 h; SM minimal medium; subpopulation (auxotrophy): Prototroph
Outline: (§1)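 Cells of a Saccharomyces cerevisiae BY4741 community, carrying four plasmids that each restored one auxotrophy and encoded a distinct fluorescent protein, were pre-grown overnight to OD600 1.0 and diluted to 0.3. A 70 µl volume was added to 384-well plates acoustically predosed with library drugs (10 µM final) and grown 24 h in minimal SM medium. After paraformaldehyde fixation, automated confocal microscopy was used, with single-auxotroph fluorescent strains for thresholds and autofluorescence correction. The abundance of each subpopulation was scored as a z-score against the vehicle-well median.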

[3] = test system: Saccharomyces cerevisiae BY4741 SeMeCo community; test: z-score of subpopulation abundance vs DMSO median, subpopulation auxotrophic for M; higher = larger share of this subpopulation than in DMSO controls; settings: 10 µM; 24 h; SM minimal medium; subpopulation (auxotrophy): M
Outline: as §1

[4] = test system: Saccharomyces cerevisiae BY4741 SeMeCo community; test: z-score of subpopulation abundance vs DMSO median, subpopulation auxotrophic for L; higher = larger share of this subpopulation than in DMSO controls; settings: 10 µM; 24 h; SM minimal medium; subpopulation (auxotrophy): L
Outline: as §1

[5] = test system: Saccharomyces cerevisiae BY4741 SeMeCo community; test: z-score of subpopulation abundance vs DMSO median, subpopulation auxotrophic for U; higher = larger share of this subpopulation than in DMSO controls; settings: 10 µM; 24 h; SM minimal medium; subpopulation (auxotrophy): U
Outline: as §1

[6] = test system: Saccharomyces cerevisiae BY4741 SeMeCo community; test: z-score of subpopulation abundance vs DMSO median, subpopulation auxotrophic for H; higher = larger share of this subpopulation than in DMSO controls; settings: 10 µM; 24 h; SM minimal medium; subpopulation (auxotrophy): H
Outline: as §1

[7] = test system: Saccharomyces cerevisiae BY4741 SeMeCo community; test: z-score of subpopulation abundance vs DMSO median, subpopulation auxotrophic for LM; higher = larger share of this subpopulation than in DMSO controls; settings: 10 µM; 24 h; SM minimal medium; subpopulation (auxotrophy): LM
Outline: as §1

[8] = test system: Saccharomyces cerevisiae BY4741 SeMeCo community; test: z-score of subpopulation abundance vs DMSO median, subpopulation auxotrophic for HM; higher = larger share of this subpopulation than in DMSO controls; settings: 10 µM; 24 h; SM minimal medium; subpopulation (auxotrophy): HM
Outline: as §1

[9] = test system: Saccharomyces cerevisiae BY4741 SeMeCo community; test: z-score of subpopulation abundance vs DMSO median, subpopulation auxotrophic for HU; higher = larger share of this subpopulation than in DMSO controls; settings: 10 µM; 24 h; SM minimal medium; subpopulation (auxotrophy): HU
Outline: as §1

[10] = test system: Saccharomyces cerevisiae BY4741 SeMeCo community; test: z-score of subpopulation abundance vs DMSO median, subpopulation auxotrophic for HL; higher = larger share of this subpopulation than in DMSO controls; settings: 10 µM; 24 h; SM minimal medium; subpopulation (auxotrophy): HL
Outline: as §1

[11] = test system: Saccharomyces cerevisiae BY4741 SeMeCo community; test: z-score of subpopulation abundance vs DMSO median, subpopulation auxotrophic for HLM; higher = larger share of this subpopulation than in DMSO controls; settings: 10 µM; 24 h; SM minimal medium; subpopulation (auxotrophy): HLM
Outline: as §1

[12] = test system: Saccharomyces cerevisiae BY4741 SeMeCo community; test: z-score of subpopulation abundance vs DMSO median, subpopulation auxotrophic for LUM; higher = larger share of this subpopulation than in DMSO controls; settings: 10 µM; 24 h; SM minimal medium; subpopulation (auxotrophy): LUM
Outline: as §1

[13] = test system: Saccharomyces cerevisiae BY4741 SeMeCo community; test: z-score of subpopulation abundance vs DMSO median, subpopulation auxotrophic for HLUM; higher = larger share of this subpopulation than in DMSO controls; settings: 10 µM; 24 h; SM minimal medium; subpopulation (auxotrophy): HLUM
Outline: as §1

[14] = test system: Saccharomyces cerevisiae BY4741 SeMeCo community; test: z-score of subpopulation abundance vs DMSO median, subpopulation auxotrophic for LU; higher = larger share of this subpopulation than in DMSO controls; settings: 10 µM; 24 h; SM minimal medium; subpopulation (auxotrophy): LU
Outline: as §1

[15] = test system: Saccharomyces cerevisiae BY4741 SeMeCo community; test: z-score of subpopulation abundance vs DMSO median, subpopulation auxotrophic for UM; higher = larger share of this subpopulation than in DMSO controls; settings: 10 µM; 24 h; SM minimal medium; subpopulation (auxotrophy): UM
Outline: as §1

[16] = test system: Saccharomyces cerevisiae BY4741 SeMeCo community; test: z-score of subpopulation abundance vs DMSO median, subpopulation auxotrophic for HUM; higher = larger share of this subpopulation than in DMSO controls; settings: 10 µM; 24 h; SM minimal medium; subpopulation (auxotrophy): HUM
Outline: as §1

Compound: C[C@]12CC[C@@H]3c4ccc(O)cc4C[C@@H](CCCCCCCCC[S+]([O-])CCCC(F)(F)C(F)(F)F)[C@H]3[C@@H]1CC[C@@H]2O (stereo partly drawn) [Fulvestrant]
- mean cell size [1]: 12.4 ± 0.074
- z-score of prototroph abundance [2]: -1.17
- z-score of subpopulation abundance [3]: 0.89
- z-score of subpopulation abundance [4]: 1.23
- z-score of subpopulation abundance [5]: -0.43
- z-score of subpopulation abundance [6]: 0.56
- z-score of subpopulation abundance [7]: 1.39
- z-score of subpopulation abundance [8]: 0.9
- z-score of subpopulation abundance [9]: 0.88
- z-score of subpopulation abundance [10]: 0.87
- z-score of subpopulation abundance [11]: 0.89
- z-score of subpopulation abundance [12]: 1.7
- z-score of subpopulation abundance [13]: 1.35

Compound: CC1=C[C@H]2C(=O)O[C@H]3C[C@@H](C/C=C(\C)C[C@@H](C)/C=C/C=C4\CO[C@H](/C1=N\O)[C@@]42O)O[C@@]1(CC[C@H](C)[C@@H](C)O1)C3.CC[C@H]1O[C@]2(CC[C@@H]1C)C[C@@H]1C[C@@H](C/C=C(\C)C[C@@H](C)/C=C/C=C3\CO[C@@H]4/C(=N\O)C(C)=C[C@@H](C(=O)O1)[C@]34O)O2 [Milbemycin Oxime]
- mean cell size [1]: 12.36 ± 0.099
- z-score of subpopulation abundance [4]: 0.14
- z-score of subpopulation abundance [5]: -0.74
- z-score of subpopulation abundance [6]: 2.17
- z-score of subpopulation abundance [14]: -0.7
- z-score of subpopulation abundance [7]: -0.44
- z-score of subpopulation abundance [8]: 0.15
- z-score of subpopulation abundance [9]: 0.42
- z-score of subpopulation abundance [15]: -1.12
- z-score of subpopulation abundance [10]: 1.42
- z-score of subpopulation abundance [11]: -0.22
- z-score of subpopulation abundance [16]: 0.03
- z-score of subpopulation abundance [12]: -0.87
- z-score of subpopulation abundance [13]: -0.41

Compound: O=C1CN(/N=C/c2ccc(-c3ccc([N+](=O)[O-])cc3)o2)C(=O)N1 [Dantrolene sodium]
- z-score of prototroph abundance [2]: 2.09
- z-score of subpopulation abundance [3]: 0.97
- z-score of subpopulation abundance [4]: 2.03
- z-score of subpopulation abundance [5]: -3.65
- z-score of subpopulation abundance [6]: 0.84
- z-score of subpopulation abundance [14]: -2.49
- z-score of subpopulation abundance [7]: 1.59
- z-score of subpopulation abundance [8]: 0.62
- z-score of subpopulation abundance [9]: -3.33
- z-score of subpopulation abundance [15]: -2.91
- z-score of subpopulation abundance [10]: 1.35
- z-score of subpopulation abundance [16]: -2.36
- z-score of subpopulation abundance [12]: -0.73

Compound: CN[C@@H]1[C@H](O[C@H]2[C@H](O[C@H]3[C@H](O)[C@@H](O)[C@H](NC(=N)N)[C@@H](O)[C@@H]3NC(=N)N)O[C@@H](C)[C@]2(O)CO)O[C@@H](CO)[C@H](O)[C@H]1O [Dihydrostreptomycin sulfate]
- mean cell size [1]: 12.2 ± 0.26
- z-score of prototroph abundance [2]: 0.5
- z-score of subpopulation abundance [3]: -0.56
- z-score of subpopulation abundance [4]: 0.01
- z-score of subpopulation abundance [5]: 0.78
- z-score of subpopulation abundance [6]: -0.62
- z-score of subpopulation abundance [7]: -0.32
- z-score of subpopulation abundance [8]: -0.91
- z-score of subpopulation abundance [9]: -0.87
- z-score of subpopulation abundance [15]: -0.47
- z-score of subpopulation abundance [10]: -0.83
- z-score of subpopulation abundance [11]: 0.47
- z-score of subpopulation abundance [16]: -0.82
- z-score of subpopulation abundance [12]: -0.71
- z-score of subpopulation abundance [13]: 0.3

Compound: N#C/C(=C1/SC[C@@H](c2ccc(Cl)cc2Cl)S1)n1ccnc1 [Luliconazole]
- mean cell size [1]: 12 ± 0.31
- z-score of prototroph abundance [2]: -8.67
- z-score of subpopulation abundance [5]: -0.31
- z-score of subpopulation abundance [6]: 18.4
- z-score of subpopulation abundance [14]: 0.85
- z-score of subpopulation abundance [7]: 1.33
- z-score of subpopulation abundance [8]: 7.54
- z-score of subpopulation abundance [9]: 10.5
- z-score of subpopulation abundance [15]: 11.7
- z-score of subpopulation abundance [10]: 4.75
- z-score of subpopulation abundance [11]: 16.8
- z-score of subpopulation abundance [16]: 10.6
- z-score of subpopulation abundance [12]: 4.52

Compound: CC(C)(C)[C@H]1CC[C@H](CC2=C(O)C(=O)c3ccccc3C2=O)CC1 [Buparvaquone]
- mean cell size [1]: 12.1 ± 0.18

Compound: CC[C@H]1OC(=O)C[C@@H](O)[C@H](C)[C@@H](O[C@@H]2O[C@H](C)[C@@H](O[C@H]3C[C@@](C)(O)[C@@H](O)[C@H](C)O3)[C@H](N(C)C)[C@H]2O)[C@@H](CC=O)C[C@@H](C)C(=O)/C=C/C(C)=C/[C@@H]1CO[C@@H]1O[C@H](C)[C@@H](O)[C@@H](OC)[C@H]1OC [Tylosin tartrate]
- mean cell size [1]: 12.45 ± 0.055

Compound: CNS(=O)(=O)Cc1ccc2[nH]cc(CCN(C)C)c2c1 [Sumatriptan Succinate]
- mean cell size [1]: 12.34 ± 0.1

Compound: Clc1ccc2c(N3CCN(CCCN4CCN(c5ccnc6cc(Cl)ccc56)CC4)CC3)ccnc2c1 [Piperaquine phosphate]
- z-score of prototroph abundance [2]: -0.69
- z-score of subpopulation abundance [5]: 0.1
- z-score of subpopulation abundance [14]: -0.13
- z-score of subpopulation abundance [7]: 0.85
- z-score of subpopulation abundance [9]: -0.29
- z-score of subpopulation abundance [15]: 0.36
- z-score of subpopulation abundance [10]: -0.1
- z-score of subpopulation abundance [11]: 0.63
- z-score of subpopulation abundance [16]: -0.06
- z-score of subpopulation abundance [12]: -0.03
- z-score of subpopulation abundance [13]: 0.31

Compound: C=CC1=C(C(=O)O)N2C(=O)[C@@H](NC(=O)/C(=N\O)c3csc(N)n3)[C@H]2SC1 [Cefdinir]
- mean cell size [1]: 12.48 ± 0.068

Compound: CN(C)[C@@H]1C(O)=C(C(N)=O)C(=O)[C@@]2(O)C(O)=C3C(=O)c4c(O)cccc4[C@@](C)(O)[C@H]3C[C@@H]12 [Tetracycline HCl]
- mean cell size [1]: 12.3 ± 0.19

Compound: CC(=O)[C@@]1(O)CC[C@H]2[C@@H]3CCC4=CC(=O)CCC4=C3[C@@H](c3ccc(N(C)C)cc3)C[C@@]21C [Ulipristal]
- mean cell size [1]: 12.3 ± 0.16

Compound: O=S(=O)(O)CCCCOC[C@H]1O[C@@H]2O[C@H]3[C@H](O)[C@@H](O)[C@@H](O[C@H]4[C@H](O)[C@@H](O)[C@@H](O[C@H]5[C@H](O)[C@@H](O)[C@@H](O[C@H]6[C@H](O)[C@@H](O)[C@@H](O[C@H]7[C@H](O)[C@@H](O)[C@@H](O[C@H]8[C@H](O)[C@@H](O)[C@@H](O[C@H]1[C@H](O)[C@H]2O)O[C@@H]8CO)O[C@@H]7COCCCCS(=O)(=O)O)O[C@@H]6COCCCCS(=O)(=O)O)O[C@@H]5COCCCCS(=O)(=O)O)O[C@@H]4COCCCCS(=O)(=O)O)O[C@@H]3COCCCCS(=O)(=O)O
- mean cell size [1]: 12.1 ± 0.26

Compound: CCCc1nc(C)c2c(=O)nc(-c3cc(S(=O)(=O)N4CCN(CC)CC4)ccc3OCC)[nH]n12 [Vardenafil HCl Trihydrate]
- z-score of prototroph abundance [2]: -0.75
- z-score of subpopulation abundance [4]: 0.04
- z-score of subpopulation abundance [5]: 1.19
- z-score of subpopulation abundance [6]: 0.41
- z-score of subpopulation abundance [14]: 0.67
- z-score of subpopulation abundance [7]: -1.19
- z-score of subpopulation abundance [8]: 0.87
- z-score of subpopulation abundance [15]: 0.56
- z-score of subpopulation abundance [10]: -0.13
- z-score of subpopulation abundance [11]: -0.16
- z-score of subpopulation abundance [12]: -0.24
- z-score of subpopulation abundance [13]: 0.24
